Assay outcomes: PubChem, National Center for Advancing Translational Sciences (NCATS)
In the library only some 3.6% were active in any assay of this set; here they are far more common.
Sfp PPTase inh – qHTS Assay for Inhibitors of Bacillus subtilis Sfp phosphopantetheinyl transferase (PPTase). 4'-phosphopantetheinyl transferase ffp (Bacillus subtilis), Q9F4F7. Biochemical Sfp PPTase activity, qHTS. Potency, µM, inactives show largest response in the series, negative = inhibition, most hits filed as inhibitors. hit rate 3.5% among 310,000;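 further: the enzyme is Sfp with the accession as filed and its product quenches rhodamine fluorescence; 0% = enzyme reaction without inhibitor and -100% = no enzyme wells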
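Buffer: 50 mM Hepes-Na pH 7.6, 10 mM MgCl2, 0.01% Nonidet P-40, 0.01% BSA. Enzyme 15 nM, pre-exposed to compound 15 min; substrates then added and fluorescence change tracked over 30 min.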
JMJD2E inh – qHTS Assay for Inhibitors of Human Jumonji Domain Containing 2E (JMJD2E); JMJD2E catalytic domain, FDH-coupled NADH fluorescence (FDH is formaldehyde dehydrogenase); Potency, µM (doses to about 57.1 µM), for inactives: at the highest dose activity change, negative = inhibition, most hits filed as inhibitors; Lysine-specific demethylase 4E (Homo sapiens), B2RXH2; hit rate 1.6% among 230,000; active means well fitted inhibition curve with a large enough effect, not every such curve was filed as active; inconclusive means small, poorly fitted or top-dose-only effect, or another doubt; inactive means no such curve, though single readings can be large or run the other way;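 further: 0% = wells with enzyme and -100% = buffer wells without enzyme; nearly all actives have a fitted effect of over 50% in size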
Target sequence (B2RXH2 1-337 limits assumed): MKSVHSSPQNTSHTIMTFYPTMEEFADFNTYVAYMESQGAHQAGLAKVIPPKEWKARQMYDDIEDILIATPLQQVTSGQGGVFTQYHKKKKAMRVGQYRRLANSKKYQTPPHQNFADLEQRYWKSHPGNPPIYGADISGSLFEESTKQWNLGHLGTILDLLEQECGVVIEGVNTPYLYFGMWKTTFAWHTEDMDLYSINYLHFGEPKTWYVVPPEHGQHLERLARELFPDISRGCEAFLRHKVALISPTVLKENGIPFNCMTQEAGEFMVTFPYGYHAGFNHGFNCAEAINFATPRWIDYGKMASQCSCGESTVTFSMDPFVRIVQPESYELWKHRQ
NPSR antagonist – qHTS Assay for Antagonists of the Neuropeptide S Receptor: cAMP Signal Transduction | Q6W5P4 | hit rate 1% among 220,000 | CHO-NPSR cells, cAMP TR-FRET, antagonist mode | Potency, µM (doses to about 38.3 µM), for inactives: at the top dose activity change, negative = inhibition, most hits filed as inhibitors; further: on the % scale 0 is the no-effect control and ±100 the full control effect; nearly all actives have a fitted effect of over 50% in size
Target sequence (Q6W5P4 whole entry, looked up): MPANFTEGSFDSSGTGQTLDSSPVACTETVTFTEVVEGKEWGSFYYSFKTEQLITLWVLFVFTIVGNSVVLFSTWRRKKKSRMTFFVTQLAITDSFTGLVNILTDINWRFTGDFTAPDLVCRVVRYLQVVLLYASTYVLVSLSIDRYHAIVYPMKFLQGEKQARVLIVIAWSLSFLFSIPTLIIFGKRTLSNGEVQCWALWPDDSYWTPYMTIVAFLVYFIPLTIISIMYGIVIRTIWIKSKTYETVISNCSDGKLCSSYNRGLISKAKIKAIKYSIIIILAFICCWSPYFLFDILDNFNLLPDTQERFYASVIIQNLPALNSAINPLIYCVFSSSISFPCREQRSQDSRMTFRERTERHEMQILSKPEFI
Epigenetic derep – Quantitative High-Throughput Screen for Regulators of Epigenetic Control | murine LDR cells, GFP reporter derepression, 30 h | Potency, µM (doses to about 53.9 µM), inactives show at the highest dose GFP activation, actives largely listed as activators | hit rate 0.2% among 280,000; further: % of control where 0% means no effect; nearly all actives have a fitted effect of over 60% in size
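GFP-positive cell count by laser-scanning cytometry (objects 20–120 um) after 30 h, 37 C compound exposure of murine LDR cells; reporter is CMV-GFP integrated at a silenced locus, inducible by HDAC or DNMT inhibitors.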
GCN5L2 inh – qHTS Assay for Inhibitors of GCN5L2; GCN5L2 HAT assay, ThioGlo1 CoA-SH fluorescence; Potency, µM (titrated, usually from 58.9 µM), for the others: at the top dose activity change, negative = inhibition, actives largely listed as inhibitors; hit rate 0.21% among 390,000; AID 504327, 2011; further: on the % scale 0 is the no-effect control and ±100 the full control effect
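ThioGlo1-coupled HAT assay: 20nM GCN5L2, 70uM acetyl-CoA, 75uM H3(1-25) peptide, pH 7.5. Fluorescence read at 340/540nm at start and after 20 min at room temperature.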
IMPase Li cell – qHTS Assay for Identifying the Cell-Membrane Permeable IMPase Inhibitors: Potentiation with Lithium. hit rate 0.35% among 210,000. CHO-M1 cells, IP1 TR-FRET (IP-One), carbachol + lithium. Potency, µM (series often up to 59.4 µM), for the others: at the top dose activity, negative = IMPase inhibition, usual class: inhibitors;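 further: IP1 builds up when IMPase is blocked and the TR-FRET signal falls; plate controls were basal vehicle for no effect and high inhibitor control for full effect; nearly all actives have a fitted effect of over 50% in size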
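IP1 accumulation measured by competitive TR-FRET in lysed CHO-M1 cells after 30 min compound exposure at 37C, with a small lithium addition to potentiate weak responses. Hill-equation AC50 from ratio and donor-channel data.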
Starred values were filed as active, the others as inactive; ? = inconclusive; . = not tested or not shown; ! = not confirmed by another sample; [ ] = remark or other dose. Unless noted, the call rests on the fitted dose curve; in most records, active means well fitted curve in the direction sought with a large enough effect; inconclusive means small, poorly fitted or top-dose-only effect, or another doubt; inactive means no such curve, though single readings can be large; an effect the other way counts as inactive or inconclusive. Potency means the concentration at half of the fitted maximal effect.

SMILES	Sfp PPTase inh	JMJD2E inh	NPSR antagonist	Epigenetic derep	GCN5L2 inh	IMPase Li cell
Cc1ccc2cc(C(c3nnnn3CC3CCCO3)N3CCc4ccccc4C3)c(=O)[nH]c2c1 (stereo unspecified)	10µM*	?	-8.4%[46.1 µM]	2.7%	-2.7%	16.1%[38.3 µM]
O=C(/C(=N/N=C/c1ccc(O)c(O)c1O)c1ccccc1)c1ccccc1	-96.0%	0.9%	?	0.0%	-29.4%	-7.5%
CCN(CCCCOC(=O)c1ccc(OC)c(OC)c1)[C@@H](C)Cc1ccc(OC)cc1	8.8%	0.3%[25.5 µM]	.	1.4%[16.9 µM]	7.2%[21.4 µM]	-1.2%
OC[C@H]1OC(O)[C@H](O)[C@@H](O)[C@@H]1O (stereo partly specified)	13.0%	.	.	.	-1.9%	.
COC(=O)C1=C2SC(C)C(=O)N2C(N)=C(C#N)C1c1ccc(OC)c(OC)c1 (stereo unspecified)	35.5µM*	-17.5%	4.9%[46.1 µM]	-0.7%	-11.9%	-15.1%[38.3 µM]
C[C@H]1c2cccc(O)c2C(O)=C2C(=O)C3(O)C(O)=C(C(N)=O)C(=O)[C@@H](N(C)C)[C@@H]3[C@@H](O)[C@@H]21 (stereo partly specified)	.	.	.	.	-13.6%	.
COc1cc2nc(=S)n(CCCN3CCOCC3)c(N)c2cc1OC	50.1µM*	-27.2%	9.7%	1.1%	-3.8%	1.9%
COc1cc(CCNC(C)=O)c(C(=O)/C=C/c2cccc(OC)c2OC)cc1OC	8.6%	-16.7%	.	-1.1%	.	8.5%
O=C(Oc1oc(-c2ccco2)nc1C=Nc1ccccc1)c1ccco1	11.2µM*	-0.6%	-10.4%[46.1 µM]	0.9%	-2.9%	10.7%[38.3 µM]
Cc1c(NC(=O)C23CC4CC(CC(C)(C4)C2)C3)c(=O)n(-c2ccccc2)n1C	13.7%	-0.5%	-6.7%[46.1 µM]	1.1%	20µM*	-6.7%[38.3 µM]
COc1ccc(NC(=O)c2ccccc2Cl)c(NC(=O)c2ccco2)c1	8.4%	.	.	.	-5.9%	.
COCCNc1nc(-c2c(C)noc2C)nc2ccccc12	1.0%	.	.	.	-17.5%	-7.1%
NNc1cc([N+](=O)[O-])cc2c1C(=O)N(Cc1ccccc1)S2=O (stereo unspecified)	22.4µM*	-4.2%	-1.1%	-0.4%	?	6.2%
CCS(=O)(=O)c1ccc(OC)c(N=Nc2ccc(O)c3ncccc23)c1	-19.4%	17.8µM*	3.8%	?	-14.8%	4.5%
COc1ccc(N2CCN(CCCNC(=O)c3nnc(Cc4ccccc4Cl)o3)CC2)cc1	.	.	.	0.0%	3.0%	.
COc1ccc2c(Cl)c(C(=O)N/N=C3\CCCC(=O)C3)sc2c1	1.1%	17.8µM*	-2.5%	11.2µM*	-29.3%	-14.8%
O=C(CNC(=O)c1ccccc1F)N/N=C/c1cc(Br)ccc1OC(=O)/C=C/c1ccco1	-5.5%	?	-30.9%	1.1%	-9.0%	-6.6%
C/C(=N/NC(=O)c1cc(O)c(O)c(O)c1)c1ccc([N+](=O)[O-])cc1	3.16µM*	-16.6%	-8.6%	0.0%	-2.3%	22.3%
S=c1[nH]ccn1-c1cccc(Cl)c1	-2.1%	-4.0%	3.0%	-1.3%	2.9%	-3.3%
CCOC(=O)c1cccc(NC(=O)/C=C/c2ccc3c(c2)OCO3)c1	79.4µM*	?	-15.1%	10.6%	-6.8%	8.0%
O=C(O)c1cccc(S(=O)(=O)Nc2ccc3[nH]c(=O)[nH]c3c2)c1	6.4%	-23.5%	1.6%	0.0%	-5.4%	.
CCOC(=O)c1sc2nc(C)nc(SCC(=O)N(C)C3CCS(=O)(=O)C3)c2c1C (stereo unspecified)	8.0%	2.4%	7.8%	2.2%	-2.3%	10µM*
O=C(CSc1nc2ccccc2c(=O)n1Cc1ccccc1)NCc1ccco1	7.3%	4.3%	20.2%[46.1 µM]	-0.4%	18.0%	10µM*
Cc1cc(C(=O)N/N=C/c2ccc3c(c2)OCO3)c(C)n1-c1ccc(F)cc1	4.9%	-29.6%	-13.5%	-0.1%	3.3%	-6.9%
Fc1ccc(N=C2NN=C(c3cc(F)ccc3F)CS2)cc1	-8.8%	?	-49.5%	9.5%	-19.4%	3.1%
SMILES	Sfp PPTase inh	JMJD2E inh	NPSR antagonist	Epigenetic derep	GCN5L2 inh	IMPase Li cell
CO[C@H]1COC(=O)[C@H](C)NC(=O)[C@@H](C)COC(=O)[C@H]2CCCN2C(=O)C/C=C\[C@H]1C	10.3%	.	.	0.0%[10.1 µM]	.	.
COc1ccc(-n2c(NC(=O)c3ccco3)c(C#N)c3nc4ccccc4nc32)cc1	35.5µM*	3.1%	-6.0%[46.1 µM]	?	-21.0%	?
CC(C)C[C@H](NC(=O)[C@@H]1CCCN1C(=O)[C@H](CO)NC(=O)[C@H](Cc1ccccc1)NC(=O)CNC(=O)[C@@H]1CCCN1C(=O)[C@@H]1CCCN1C(=O)[C@@H](N)CCCN=C(N)N)C(=O)O	5.7%	.	.	.	6.6%	.
OCCCc1nc2n(n1)C(c1ccccc1Cl)C=C(c1cccs1)N2 (stereo unspecified)	50.1µM*	?	5.5%[46.1 µM]	-0.9%	?	-11.4%
CC(C)C[C@@H](CC(=O)N[C@@H](CCC(=O)O)CC(=O)O)NC(=O)[C@@H]1CCCC[C@H]1NC(=O)C[C@@H](NC(=O)C[C@H](Cc1ccccc1)NC(=O)[C@@H]1CNCC[C@H]1N)C(C)C	-24.2%	-5.6%	.	6.8%	.	20.1%
CCOc1ccc(N2C(=O)CC(Sc3ncccn3)C2=O)cc1 (stereo unspecified)	3.4%	2.3%	-1.7%[46.1 µM]	0.0%	1.9%	28.8%[38.3 µM]
Cc1nc(SCC(=O)c2cccc([N+](=O)[O-])c2)n[nH]1	20µM*	-3.9%	-10.3%[46.1 µM]	?	-27.8%	-0.7%
CCOc1ccc(-c2nc(SCC(=O)c3ccccc3)n[nH]2)cc1	.	.	.	1.1%	-9.8%	.
CC(=O)N1CCc2c(sc(NC(=O)c3ccc([N+](=O)[O-])o3)c2C#N)C1	10µM*	-7.6%	2.51µM*	11.2µM*	0.3%	34.4%
CC(=O)C1=C(C)NC(SCC(=O)Nc2nc3ccccc3s2)=C(C#N)C1c1ccc(Cl)cc1 (stereo unspecified)	39.8µM*	?	-18.0%[46.1 µM]	-0.9%	-15.5%	.
COc1ccc(-c2cc(=O)n(CCC#N)[nH]2)cc1	6.4%	1.78µM*	10.8%	0.0%	2.5%	6.2%
CCOc1ccc(C(=O)CSc2nnc(C3CC3)n2C)cc1	?	0.7%	4.4%[46.1 µM]	2.1%	-3.8%	-1.4%
O=C(CSc1cccc[n+]1[O-])Nc1ccccc1Oc1ccccc1	39.8µM*	-8.2%	?	?	-11.6%	1.2%
CN(C)S(=O)(=O)c1cccc(NC(=S)Nc2cc(Cl)cc(Cl)c2)c1	50.1µM*	-8.0%	?	0.8%	-0.9%	19.4%[38.3 µM]
OC(CNCC1CCCO1)Cn1c2ccc(Cl)cc2c2cc(Cl)ccc21 (stereo unspecified)	50.1µM*	-21.6%	?	1.1%	36.7%	1.5%[38.3 µM]
COC(=O)CN1C(=O)[C@@H]2[C@H](C1=O)[C@@H]1CC(C(=O)OC)=C[C@@H](C(=O)OC)C3C1=C(C(=O)[C@]3(C)NC(=O)c1ccccc1)[C@@H]2C (stereo partly specified)	-2.7%	.	.	.	.	.
CCN(CC)S(=O)(=O)c1ccc(N2CCCCC2)c(NC(=O)/C=C/c2ccc(OC)c(OC)c2)c1	17.2%	1.1%	-8.5%[46.1 µM]	0.0%	-8.6%	3.1%
C=CCC1C=CC(Oc2ccc(OC)cc2)C(CO)O1 (stereo unspecified)	-12.6%	.	.	0.0%[10.1 µM]	.	.
